# V-ATPase pH = yeast V-ATPase proton transport regulation by pHLuorin | 350,000 tested, 0.37% active | S. cerevisiae, pHLuorin cytosolic pH fluorescence | AID 504577 | response, % at 10 µM; in the data active = response mostly above about 7.3%, no sharp cut-off; inactive = mostly below about 5.4%; also: actives read high
# SKKanGAS inh = blocks kanamycin growth of S. pyogenes SKKanGAS strain; BacTiter-Glo, 6 h; inhibition, % at 7.5 µM; 300,000 tested, 1.3% active;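 active = mean replicate score, as percent of positive control median, at least 50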;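 also: strain carries kanamycin resistance gene driven by streptokinase promoter and grows in 40 µg/ml kanamycin; loss of luminescence reflects streptokinase promoter inhibition or plain growth inhibition; 0% = median of DMSO wells and 100% = positive control at its reference dose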
# tim23-1 inh = tim23-1 yeast growth inhibition. S. cerevisiae tim23-1 growth, BacTiter-Glo luminescence, 24 h. inhibition, % at 20 µM. 330,000 tested, 1.3% active;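 active = growth inhibition of the mutant yeast at or above 50%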;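 also: temperature-sensitive mutant grown at 25 °C; plate controls were DMSO-treated mutant yeast for no effect and medium wells lacking yeast for full effect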
# tim10-1 inh = inhibits growth of tim10-1 mutant yeast; AID 463190; inhibition, % at 20 µM; 330,000 tested, 2.2% active; S. cerevisiae tim10-1 ts strain growth, BacTiter-Glo, 24 h;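 active = inhibition of at least 40%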;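 also: mutant grown at 25 °C; 0% = DMSO wells with yeast and 100% = wells holding no yeast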
# PfHsp90 yeast 2 = reduces growth (ATP signal) of yeast expressing P. falciparum Hsp90 | S. cerevisiae expressing PfHsp90, BacTiter-Glo ATP, 48 h; yeast lacking PDR1 and PDR3 efflux regulators | inhibition, % at 9.4 µM | 310,000 tested, 0.32% active | AID 504621;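 active = every replicate shows inhibition above about 80%, whatever the replicate mean, limit read from the data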;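 also: 0% = DMSO neutral controls and 100% = 20 µM radicicol positive controls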
# TIM10 inh = growth inhibitors of TIM10 yeast strain; S. cerevisiae TIM10 strain growth, BacTiter-Glo luminescence, 24 h; inhibition, % at 10 µM; 330,000 tested, 1.4% active; AID 463195;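 active = inhibition of 40% or more at the single tested concentration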;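 also: wild-type TIM10 isogenic control strain grown at permissive 25 °C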
# The depositor's hits bear a star; ? = inconclusive; · = no result shown. A selection: hits, their analogues and other compounds. The true share with any hit is near 4.6%.
SMILES,V-ATPase pH,SKKanGAS inh,tim23-1 inh,tim10-1 inh,PfHsp90 yeast 2,TIM10 inh
CCCCN1C(=O)/C(=C/C=C2\Oc3ccccc3N2CC)SC1=S,4,1,·,·,99*,·
CC(C)CN(Cc1cc(=O)oc2cc3c(cc12)CCCC3)CC(C)C,-1,54*,-6,-8,10,-13
CC(C)C[C@H](NC(=O)c1[nH]cnc1C(=O)N[C@H](C)c1ccccc1)C(=O)OC(C)(C)C,3,57*,28,26,·,27
C/C(=N\NC(N)=S)c1ccc2c(c1)OCCO2,-4,-5,10,17,-24,-3
Nc1cc(=O)[nH]c(SCC(=O)NC2CCCCCCC2)n1,5,·,-17,-7,-24,-6
O=C(Nc1ccccc1-c1nc2ccccc2[nH]1)c1sc2ccccc2c1Cl,·,64*,14,6,·,0
Oc1[nH]c2ccc(Br)cc2c1N=NC(=S)NCC1CCCO1 (stereo not drawn),-1,81*,21,30,4,23
Cc1ccnn1-c1ccc(C(=O)OCC(=O)Nc2ccc(F)cc2)cc1,-1,·,10,1,·,-12
COC(=O)c1ccc(NC(=O)c2sc3nc(-c4ccccc4)cn3c2C)cc1,2,71*,7,9,12,-5
CC1(C)N=C(SCC(=O)Nc2ccccc2)C(c2ccc(Cl)cc2)=N1,-4,5,26,27,18,20
CCOC(=O)c1cccc(NC(=S)NCc2ccc(C)cc2)c1,1,28,26,14,6,34
Cc1cccnc1Nc1nc(-c2ccccn2)cs1,3,106*,10,-30,106*,34
COc1cc(Cl)c(S(=O)(=O)N2CCCC2)cc1Cl,1,-1,29,13,21,17
Cc1cc(C)c(C#N)c(SCc2ccccc2F)n1,14*,24,16,24,7,21
Cc1cc(C)c(NC(=O)c2cn3c4c(c(N5CCN(C)CC5)c(F)cc4c2=O)OCC3C)c(C)c1 (stereo not drawn),-1,5,15,-5,8,10
O=C(NC1CC2CCCC(C1)N2Cc1cccs1)c1ccc([N+](=O)[O-])cc1 (stereo not drawn),·,1,0,-19,·,-23
CSc1ccc(/C=C/c2ccc3cccc(O)c3n2)cc1,-1,100*,-2,4,60,-3
CCOC(=O)c1ccc(N=Cc2cnc(N)nc2N)cc1,0,·,·,·,-19,·
Cc1ccc(NC2=C/C(=N/S(=O)(=O)c3cccs3)c3ccccc3C2=O)cc1C,1,9,·,·,-10,·
COc1cc(S(=O)(=O)Nc2ccccc2C(=O)N2CCCCC2)ccc1NC(C)=O,0,·,5,5,8,3
Cc1ccc2nc(-c3ccc(NS(=O)(=O)c4ccc(F)c(F)c4)cc3)sc2c1,-3,76*,·,·,-34,·
COc1cccc(/C=N/n2c(C3CCCCC3)n[nH]c2=S)c1,0,6,42,29,14,33
COc1cccc(-c2nc(NC3CCCC3)c3ccccc3n2)c1O,-2,55*,49,36,117*,-13
CCOc1ccc(CCNC(=O)Cn2ncn3nc(-c4ccc(OC)cc4)cc3c2=O)cc1OCC,-2,6,10,16,1,-1
CCOC(=O)c1c(N)sc(C(O)(C(F)(F)F)C(F)(F)F)c1-c1ccc(Cl)cc1,-3,76*,37,20,64,19
SMILES,V-ATPase pH,SKKanGAS inh,tim23-1 inh,tim10-1 inh,PfHsp90 yeast 2,TIM10 inh
COc1ccc(-c2cc(-c3ccccc3)c(C#N)c(SCC(=O)O)n2)cc1,-2,9,41,16,-3,22
CCOC(=O)N1CCC(N2Cc3cccc(C(=O)Nc4ccc(CC)cc4)c3C2=O)CC1,-2,35,29,39,·,30
Cc1ccccc1-n1c(C)nnc1SCC(=O)N(C)C1CCS(=O)(=O)C1 (stereo not drawn),15*,16,2,-5,-33,7
COc1ccc(/C=C/C(=O)NC(=S)NNC(=O)c2ccco2)cc1,2,78*,-19,-2,4,0
COC(=O)C(Cc1ccccc1)NC(=O)c1cc(=O)[nH]c2ccccc12 (stereo not drawn),0,2,3,-2,14,-10
COc1ccc(NC(=O)CON=CC(=O)Nc2ccc(C)cc2)c(OC)c1,0,·,-3,-3,-18,-2
Cc1cccc(C)c1NC(=O)COC(=O)c1ccc([N+](=O)[O-])o1,-1,19,-49,-97,87*,-106
Nc1nc2ccccc2[nH]1,-3,-2,5,7,7,-5
O=C(N/N=C/c1ccc(F)cc1)c1c(O)c2ccccc2[nH]c1=O,-1,94*,24,-7,35,23
CSc1nnc(NC(=O)c2ccc(S(=O)(=O)N3CCOCC3)cc2)s1,5,2,16,11,-20,7
Cc1c(Cl)cccc1NC(=S)NN1CCOCC1,0,-1,-16,2,-53,-8
COC(=O)[C@H](CCSC)NC(=O)Cn1cnc2c(NCc3ccccc3)ncnc21,1,·,23,1,-3,-11
CCOC(=O)c1c(S(=O)(=O)Nc2ccc(C)cn2)c(C)n(C)c1C,3,-1,19,18,-1,10
O=C(Cc1ccccc1F)NNC(=O)c1ccncc1,2,2,9,0,-3,-2
CC(C)C[C@H](NC(=O)c1nc[nH]c1C(=O)N[C@@H](CC(C)C)C(=O)OCc1ccccc1)C(=O)OCc1ccccc1,-6,33,15,6,-11,10
CCC(C)Sc1cc(-c2nc3ccc(C)cn3c2NCc2ccccc2)ccc1OC (stereo not drawn),-1,74*,·,·,13,·
COc1ccc(-c2csc(NC(CO)c3nc4ccccc4n3Cc3ccc(C)cc3)n2)cc1 (stereo not drawn),2,31,29,37,-34,29
COc1ccc2c(c1)[nH]c1c(=O)n(CCc3cnc[nH]3)cnc12,0,100*,-10,11,·,-5
O=c1c2ccccc2oc2cc(-c3ccc4[nH]ccc4c3)ccc12,-2,57*,35,26,16,18
Cc1ccc(C(=O)CC(=O)COc2ccc(Cl)cc2C)cc1,3,101*,1,15,-15,20
CCOc1ccc(CCNC(=O)CCc2nnc3ccc(N4CCCCC4)nn23)cc1OCC,0,-2,-1,5,-11,3
Clc1ccccc1-c1nc(-c2ccncc2)no1,1,-8,6,-7,-44,1
CCc1ccccc1NC1=NCC(=O)N1Cc1ccccc1,16*,3,-28,24,-31,-4
S=C(NN=C(c1ccccc1)c1ccccn1)N(Cc1ccccn1)Cc1ccccn1,0,·,·,·,?,·
O=C(O)CCCCN1C(=O)/C(=C\c2ccc(OCc3ccccc3)c(OCc3ccccc3)c2)SC1=S,-5,50*,9,16,-14,12

# Screening data (PubChem BioAssay)
